PrPC TRFRET – cell surface PrPC inhibition, primary TR-FRET screen. hit rate 0.43% among 370,000. TR-FRET read-out. P04156. inhibition, % at 13.8 µM; in the data active means inhibition above about 24%
Vc quorum ag-1 – quorum light induction in luxS cqsA deficient V. cholerae | hit rate 0.16% among 350,000 | V. cholerae BH1578 lux reporter, luminescence, 6 h | activation, % at 18.7 µM; in the data active means activation mostly above about 9.7%, no sharp cut-off
CCHF vOTU inh – CCHFV vOTU protease inhibition; Pep-AMC fluorescence; inhibition, % at 11.5 µM; hit rate 0.55% among 370,000; AID 651958; in the data active means inhibition above about 30%
Yp Topo-I inh – Y. pestis Topo-I inhibition via cleavage products; Y. pestis Topo-I cleavage product accumulation, plate reader; activity, % at 10 µM; hit rate 0.064% among 360,000; AID 504884; in the data active means activity above about 50%, passing the limit was not always enough
Vc quorum ag-2 – inducers of V. cholerae quorum light production without autoinducers; 620 tested, under 10 active; activation, % at 50 µM; AID 602243; shares compounds with Vc quorum ag-1; V. cholerae BH1578 lux reporter, luminescence, 6 h; call rule not given here
A number is an active result; 0 = inactive; ? = inconclusive; - = no result given; + = active, no number. In the library only some 1.1% were active in any assay of this set; here they are far more common.

SMILES	PrPC TRFRET	Vc quorum ag-1	CCHF vOTU inh	Yp Topo-I inh	Vc quorum ag-2
O=C(Nc1ccc2cn[nH]c2c1)c1c(Cl)cccc1Cl	0	0	0	0	-
Cc1cc([N+](=O)[O-])nn1CC(=O)N/N=C/c1ccccc1Br	0	0	0	0	-
Cc1ccc(OCCCCCN2CCOCC2)c(Cl)c1	0	0	0	0	-
Cc1cc(C)c(S(=O)(=O)N2CCCOC2CNC(=O)C(=O)NCCC2=CCCCC2)c(C)c1 (stereo not drawn)	0	0	0	0	-
Cc1ccc(C)c(N(C(=O)Cn2nnc(-c3cccs3)n2)C(C(=O)NC2CC2)c2ccc(C)o2)c1 (stereo not drawn)	0	828.6	0	0	0
Cc1ccc(OCC(=O)NC2CCS(=O)(=O)C2)c([N+](=O)[O-])n1 (stereo not drawn)	0	0	0	0	0
Cc1ccc(S(=O)(=O)NC(=O)C2(C)CCN2C(=O)c2ccccc2CCc2ccccc2)cc1 (stereo not drawn)	0	0	0	0	-
O=C(O)CN1C(=O)SC(Nc2ccc(Cl)cc2)C1=O (stereo not drawn)	0	0	0	0	-
CCOC(=O)C1CCN(C(=O)Nc2ccc3c(c2)nc(C)n3C)CC1	0	?	0	0	0
CCC(=O)N(CC)c1nc(-c2cc(OC)ccc2OC)cs1	0	15.4	0	0	0
O=[N+]([O-])c1cccc(S(=O)(=O)N/N=C/c2ccc(O)cc2)c1	0	0	0	0	-
Cc1ccc(C)c(NC(=S)N2CCN(CCO)CC2)c1	0	0	0	0	-
O=C(Nc1ccc(Cl)c(C(F)(F)F)c1)[C@@H]1CC=C[C@@H]2CCN(C3CCCCC3)C(=O)[C@@H]21	0	0	0	0	-
Nc1cccc2nsnc12	0	0	0	0	-
COc1ccc(/C(N)=N/OC(=O)Cc2ccccc2OC)cc1	0	0	0	0	0
COCCCNC(=O)c1ccc2c(=O)n(C3CCCC3)c(=S)[nH]c2c1	0	0	0	0	0
COc1ccc(OCCOC(=O)c2cccs2)cc1	0	524	0	0	0
CCCCCCCCCCOC(=O)Cn1c(COc2cccc(C)c2)[n+](C)c2ccccc21	0	0	0	0	-
COc1ccc(C(=O)COC(=O)CNC(=O)c2ccc(Cl)cc2Cl)c(OC)c1	0	0	0	0	0
CC(OC(=O)c1ccc(-n2cnnn2)cc1)C(=O)N(C)c1ccccc1 (stereo not drawn)	0	0	0	0	0
Cc1cc(=O)oc2ccc(OCc3ccccc3)cc12	0	-	0	0	0
CCC(NC(=O)c1ccc2c(c1)c(C)c(C)n2Cc1ccc(Cl)cc1)c1ccccc1 (stereo not drawn)	0	-	0	-	-
O=c1cc(CSc2ccccn2)c2ccccc2[nH]1	0	26.7	0	0	0
Cc1cc2cc(CNC(=O)Cc3ccc([N+](=O)[O-])cc3)ccc2n1C	0	-	0	0	-
O=C(NCCOc1ccc(Cl)cc1)c1ccco1	0	425	0	0	0
SMILES	PrPC TRFRET	Vc quorum ag-1	CCHF vOTU inh	Yp Topo-I inh	Vc quorum ag-2
CN(C)c1ccc(/C=C2\CCC/C(=C\c3ccccc3)C2=O)cc1	0	0	0	0	-
COc1cc(C(=O)NC(=S)Nc2ccccc2N2CCCC2)cc(OC)c1OC	0	0	0	0	-
CN(C)S(=O)(=O)c1ccc(N2CCCC2)c(C(=O)Nc2nc3c(ccc4ccccc43)s2)c1	0	0	0	0	-
Cn1ccc(NC(=O)Nc2ccc(Cl)cc2Cl)n1	0	0	0	0	-
C/C=C/C(=O)OCC(=O)Nc1ccc(OC)c(OC)c1	0	0	0	0	-
N#CCSc1ccccc1NC(=O)COC(=O)CCNC(=O)c1ccc([N+](=O)[O-])cc1	0	0	0	0	0
CCCCNC(=O)CN(c1cccc(Br)c1)S(C)(=O)=O	0	32.1	0	0	0
O=[N+]([O-])c1ccccc1CSc1nnc2ccccn12	0	0	0	0	-
CN=c1sc(C(=O)Nc2ccccc2)c(C)n1C	0	0	0	0	-
NS(=O)(=O)c1ccc(NC(=O)NC2CCCCC2)cc1	0	32.1	0	0	0
O=C1NCCN1Cc1ccc(Cl)cc1	0	0	0	0	-
Cc1occc1-c1nnc(SCC(=O)NCc2cccs2)n1-c1ccc(F)cc1	0	0	0	0	0
CC(=O)NCCc1ccc(-c2csc(NC(=O)C3CC(=O)N(C4CCCC4)C3)n2)cc1 (stereo not drawn)	0	0	0	0	-
Cc1ccc(OCCNC(=O)c2ccco2)cc1C	0	+	0	0	0
CCc1nc(NCCCN2CCOCC2)c2oc3ccccc3c2n1	0	0	0	0	0
CCN(CC)C(=O)c1ccccc1NC(=O)c1ccccc1	0	0	0	0	-
